Screening data as filed in PubChem BioAssay.
eIF4H inh – inhibitors of RNA binding by human eIF4H; eIF4H fluorescence polarization binding assay; Q15056; inhibition, % at 35 µM; actives 0.94% (n = 290,000);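 also: calls also rest on retests at 20 µM and on dose response follow-up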
eIF4E 4G PPI – blocks eIF4E binding to eIF4G. TR-FRET eIF4E-eIF4GI(517-606) binding, 2 h. AID 782. inhibition, % at 21.7 µM. actives 0.37% (n = 220,000). P63073+Q04637;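 active = inhibition above about 30%, limit read from the data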
EBV gp42 inh – inhibitors of Epstein-Barr virus glycoprotein 42; Fluorescence polarization binding assay, mP read-out; inhibition, % (tested at 21.74 µM); actives 0.42% (n = 220,000); in the data active = inhibition above about 50%
Target sequence (Q1HVG2 whole entry, looked up): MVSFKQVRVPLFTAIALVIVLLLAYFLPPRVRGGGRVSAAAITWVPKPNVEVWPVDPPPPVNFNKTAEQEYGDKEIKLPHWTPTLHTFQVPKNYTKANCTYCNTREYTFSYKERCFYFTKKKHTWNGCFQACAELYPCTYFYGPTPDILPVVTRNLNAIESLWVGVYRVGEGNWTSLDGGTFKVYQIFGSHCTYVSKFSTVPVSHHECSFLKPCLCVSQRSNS
MLLE-PAM2 inh – blocks PAM2 peptide binding to the PABP1 MLLE domain; AID 588489; inhibition, % at 20 µM; GST-MLLE / FITC-PAM2 fluorescence polarization; actives 0.36% (n = 360,000); in the data active = inhibition above about 35%, passing the limit was not always enough
PABP polyA inh – blocks human PABP binding to poly(A) RNA. fluorescence polarization. P11940. calls only at 35 µM. actives 1% (n = 290,000). AID 2014;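 also: calls also rest on retests at 20 µM and on dose response follow-up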
Of the large screens only hits and unclear results are named; the others gave an inactive call; [ ] = another dose, or the depositor's remark. This is a sample that favours compounds with a hit; in the whole collection about 1.7% have one here. Unless noted, no rule for the calls is given here.

COc1ccc(-c2csc(NC(=O)CSc3n[nH]c(N)n3)n2)cc1	MLLE-PAM2 inh 36.9
COCC(=O)Nc1nnc(COc2ccc(Cl)cc2)s1	none
COc1ccccc1NC(=O)CCCc1nc(-c2ccc(OC)c(OC)c2)no1	none
Cc1[nH]c2ccccc2c1/C=C(\C#N)C(=O)NC(C)c1ccccc1 (configuration not stated)	PABP polyA inh active
Cc1c(N=C2N=C(NC(=O)NC(C)(C)C)c3ccccc32)c(=O)n(-c2ccccc2)n1C	none
c1csc(Cc2nn3c(-c4n[nH]c5c4CCC5)nnc3s2)c1	PABP polyA inh active
CC(C)N1CCN(Cc2ccc(Sc3nncn3C)o2)CC1CCO (configuration not stated)	eIF4E 4G PPI 94.0
Nc1c(C(=O)NC2CC2)sc2nc3c(c(-c4ccco4)c12)CC/C3=C/c1ccco1	EBV gp42 inh 104.3
CCCc1cc(=O)[nH]c(SCC(=O)Nc2nonc2N)n1	MLLE-PAM2 inh 41
Cc1nc(SCC(=O)NCc2ccco2)c2c3c(sc2n1)CCCC3	none
COC(=O)c1c(Cl)c2n3ccccc3c(C)c(-c3ccccc3)c-2c1C(=O)OC	EBV gp42 inh 97
O=C(Cn1ccc(C(F)(F)F)n1)N=Nc1c(O)[nH]c2ccc(Br)cc12	none
COCc1cc(Sc2ccc(Cl)cc2Cl)nc(-c2ccccc2)n1	none
CCOc1ccc(N=C/C=C/c2ccccc2)c(O)c1	eIF4H inh inconclusive, PABP polyA inh active
O=C(NC1CCCC1)c1ncn[nH]1	none
C/C(=N\O)c1cc(Cl)ccc1O	eIF4E 4G PPI 92
O=C(O)c1cccc(NC(=S)NC(=O)c2ccncc2)c1	MLLE-PAM2 inh 44
CC(O)/C=C/c1cccc[n+]1C (configuration not stated)	PABP polyA inh active
CCOc1ccccc1-c1nc(-c2cc3ccccc3nc2OC)no1	eIF4H inh 54.3
N#Cc1c2n(c(=S)n(-c3ccccc3[N+](=O)[O-])c1=O)CCCCC2	MLLE-PAM2 inh 51
O=C(O)CCNc1ccc2c(c1)OCCO2	eIF4H inh 83, PABP polyA inh active
O=C1/C(=C/c2ccccc2)CCCc2ccccc21	none
Nc1ccc2nc(-c3ccccc3)c(-c3ccccc3)nc2c1	eIF4H inh 70 (no result: eIF4E 4G PPI, EBV gp42 inh)
O=C(O)CCNC1CCCCC1	none
Nc1c(C(=O)Nc2ccccc2F)sc2nc(-c3cccnc3)ccc12	none
Cc1ccc(OCC(=O)NC(=S)Nc2cccc(NC(=O)c3ccccc3)c2)cc1	MLLE-PAM2 inh 38
COc1ccc2cc(CCN3C(=O)c4ccccc4C3=O)c(=O)[nH]c2c1	none
NCC12CC3CC(C1)CC(c1ccc(Br)cc1)(C3)C2	none (no result: eIF4E 4G PPI, EBV gp42 inh)
COc1ccc(-c2coc3c(C)c4oc(=O)c(CCC(=O)O)c(C)c4cc23)cc1	none (no result: eIF4E 4G PPI, EBV gp42 inh)
COc1ccc(C(N)=S)cc1	none
Cc1ccc(NC(=O)CN2C(=O)N/C(=C/c3ccccc3OCc3cccc(C(=O)O)c3)C2=O)cc1	none (no result: eIF4H inh, eIF4E 4G PPI, EBV gp42 inh, PABP polyA inh)
CCn1c(O)c(/C=C/C=C/C=Nc2ccccc2)sc1=S	none
Nc1c(O)ccc2c1C(=O)c1ccccc1C2=O	eIF4H inh inconclusive, EBV gp42 inh 146 (no result: MLLE-PAM2 inh)
COC(=O)c1c(NC(=O)c2cccc([N+](=O)[O-])c2)sc(C(N)=O)c1C	eIF4H inh 63, PABP polyA inh active
COc1ccccc1NC(=O)c1ccc2c(c1)nnn2C	none
Cc1ccc(S(=O)(=O)N2CCOCC2)cc1NC(=O)CNc1ccccc1N1CCCC1=O	none (no result: eIF4H inh, eIF4E 4G PPI, EBV gp42 inh, PABP polyA inh)
O=C(O)CSc1ncnc2sc3c(c12)CCCC3	none
Cc1cc(OCC(=O)NC(Cc2c[nH]c3ccc(O)cc23)C(=O)O)c2c(C)c(C)c(=O)oc2c1 (configuration not stated)	none (no result: eIF4E 4G PPI, EBV gp42 inh)
Cc1cc(C)cc(NS(=O)(=O)c2ccc(NC(=O)C3CCCCC3C(=O)O)cc2)c1 (configuration not stated)	none
CCC1ON(c2ccccc2)C2c3nc4ccccc4n3CC12 (configuration not stated)	none
CCOc1ccc(CCN2C(=S)N([C@@H](Cc3ccc(O)cc3)CN3CCC[C@@H]3CN3C(=S)NC[C@@H]3CC(C)C)C[C@@H]2CC(C)C)cc1	none (no result: eIF4H inh, eIF4E 4G PPI, EBV gp42 inh, PABP polyA inh)
CCOC(=O)N1CCC2(CC1)C(C#N)=C(N)Oc1n[nH]c(C)c12	none
CC(=O)c1cc(-c2ccccc2)[nH]c1N1CCOCC1	MLLE-PAM2 inh 44
C/C(CCc1ccc2c(c1)OCO2)=N\NC(=O)c1ccccc1	none
Cc1cscc(C)c1=S	MLLE-PAM2 inh 38 (no result: eIF4H inh, eIF4E 4G PPI, EBV gp42 inh, PABP polyA inh)
C/C(=N\NC(=O)c1ccc(NS(=O)(=O)c2cccs2)cc1)c1cccs1	eIF4H inh active, PABP polyA inh active
CC(C)(C)c1ccc(C(=O)NCc2nnc(SCC(=O)NCc3ccco3)o2)cc1	eIF4H inh 52.5 (no result: eIF4E 4G PPI, EBV gp42 inh)
COc1ccc(CN(C)C(=O)[C@H]2O[C@@H](n3ccc(=O)[nH]c3=O)[C@H](O)[C@@H]2O)cc1OC	none (no result: eIF4H inh, eIF4E 4G PPI, EBV gp42 inh, PABP polyA inh)
CC1CCC2(CC1)NC(=O)N(CC(=O)Nc1sc3c(c1C(N)=O)CCC3)C2=O (configuration not stated)	eIF4H inh 76.0, PABP polyA inh active
CCN1CCc2c(C#N)c(N3CCOCC3)nc(NCCO)c2C1	MLLE-PAM2 inh 79
CN(C)c1ccc(N=Nc2ccc(C(=O)O)cc2)cc1	eIF4H inh 70, PABP polyA inh active (no result: eIF4E 4G PPI, EBV gp42 inh)
CN1CCN(NC(=O)c2cccc(Br)c2)CC1	none
O=C(Nc1cccc2ccccc12)N1CCN(c2ccccc2)CC1	none
c1coc(-c2nnc3sc(Cc4cccs4)nn23)c1	eIF4H inh 77, PABP polyA inh active
O=C(CN1CCOCC1)NN=C1CCCCCCCCCCC1	eIF4H inh active, PABP polyA inh active
CC(C)(C)C(=O)NC(=S)Nc1cccc(C(=O)O)c1	none
CC(C)c1ccc(Nc2c([N+](=O)[O-])c(=O)n(C)c3ccccc23)cc1	none
CC1(C(=O)NS(=O)(=O)c2ccccc2Cl)CCN1C(=O)CC1CCCC1 (configuration not stated)	none (no result: eIF4H inh, eIF4E 4G PPI, EBV gp42 inh, PABP polyA inh)
O=C1N=c2ccccc2=C1c1sc(Nc2ccc(O)cc2)nc1O	eIF4H inh inconclusive, eIF4E 4G PPI 37, EBV gp42 inh 63
COc1ccc(S(=O)(=O)Nc2ccccc2N2CCOCC2)cc1[N+](=O)[O-]	none
CC(c1ccccc1)n1c(N2CCN(C)CC2)nc2c1c(=O)[nH]c(=O)n2C (configuration not stated)	none (no result: eIF4E 4G PPI, EBV gp42 inh)
Cc1ccc(-n2nc(C)c3onc(C)c3c2=O)cc1	none
CN(C)/C=C1\C(=O)N(c2ccc(Cl)c(Cl)c2)CS1(=O)=O	none
Cc1cccc(C(=O)NC2CCN(C(=O)Nc3ccccc3C)CC2)c1	none
O=C(O)C1CC(c2ccccc2F)=NO1 (configuration not stated)	eIF4E 4G PPI 48
COc1ccc(C2=NOC(Cn3nc(C(=O)NCc4cccc(C(F)(F)F)c4)cc3-c3ccccc3)C2)cc1 (configuration not stated)	none (no result: eIF4H inh, eIF4E 4G PPI, EBV gp42 inh, PABP polyA inh)
O=C(NC(=S)NNS(=O)(=O)c1ccc(Cl)cc1)c1cccnc1	MLLE-PAM2 inh 40
COc1cccc(CNC(=O)C2CCN(S(=O)(=O)c3ccccc3)CC2)c1	none
COc1ccccc1N1CCN(C(=O)C(C)CS(=O)(=O)c2ccc3c(c2)NC(=O)CS3)CC1 (configuration not stated)	eIF4H inh 56 (no result: eIF4E 4G PPI, EBV gp42 inh)
COc1cc(C(=S)N2CCOCC2)cc(OC)c1OS(=O)(=O)c1ccc(C)cc1	MLLE-PAM2 inh 42 (no result: eIF4E 4G PPI, EBV gp42 inh)
